# About 3,900 (1.3%) of roughly 310,000 compounds were called active.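 The calls were made as follows: active = calcium-response B-score plate-corrected more than 3 library SD below zero, starting fluorescence within 5 deviations, no agonist response on first addition; inactive = the rest.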 This excerpt belongs to a sample that is enriched for actives.
# Molecular target: Mas-related G-protein coupled receptor member X1 (Homo sapiens) (UniProt Q96LB2)
# Test: antagonists of human MrgX1 receptor, primary screen, HEK293 cells, Fluo-4 calcium flux (AID 588676);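 as to B-score: peak minus trough fluorescence over baseline after final BAM8-22 challenge near maximal dose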
# Conditions: Fluo-4, BAM8-22 antagonism, at 10 µM; active compounds read low
# Chain of Mas-related G-protein coupled receptor member X1 (Homo sapiens) (Q96LB2 whole entry, looked up): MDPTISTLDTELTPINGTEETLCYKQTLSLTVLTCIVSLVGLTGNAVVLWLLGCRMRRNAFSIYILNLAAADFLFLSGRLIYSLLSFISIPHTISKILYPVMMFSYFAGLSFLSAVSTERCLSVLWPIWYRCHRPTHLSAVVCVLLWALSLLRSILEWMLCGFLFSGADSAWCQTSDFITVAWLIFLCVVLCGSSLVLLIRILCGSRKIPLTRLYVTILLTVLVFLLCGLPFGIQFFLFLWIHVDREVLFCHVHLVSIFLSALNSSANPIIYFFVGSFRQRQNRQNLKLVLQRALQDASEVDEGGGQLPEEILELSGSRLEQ
row,SMILES,B-score
1,O=C(Cn1ccc([N+](=O)[O-])n1)NCc1cccs1,inactive
2,COCCCNC(=O)C1CCN(c2ccc(N3CCOCC3)nn2)CC1,-6.39 (active)
3,CCOC(=O)c1c(NC(=O)CCC(=O)NCc2ccco2)sc2c1CCCC2,inactive
4,CCCCn1c(=S)[nH]c2ccccc2c1=O,inactive
5,Cc1ccc(C(=O)N2CC(=O)Nc3ccc(F)cc3C2c2ccc(F)cc2)cc1 (stereo not drawn),inactive
6,O=C(O)CCc1nc2cc(Cl)ccc2n(Cc2ccccc2)c1=O,inactive
7,CC(C)(C)c1ccc(/C=C/C(=O)Nc2ncccn2)cc1,inactive
8,Cc1cccc(Nc2nc(-c3ccccc3)cs2)n1,inactive
9,CCOC(=O)CNC(=O)CSc1nnc(COc2ccc(Cl)cc2)n1CC,inactive
10,COC1=CCC2([N+](=O)[O-])CN(CC(=O)O)CC1([N+](=O)[O-])C2 (stereo not drawn),-5.87 (active)
11,O=C(CCN1C(=O)[C@H]2CC=CC[C@H]2C1=O)NCc1nc(-c2ccccc2)no1,inactive
12,Cc1ccc(S(=O)(=O)N2CCN(C(=O)COC(=O)c3c(C)cc(C)cc3C)CC2)c(C)c1,inactive
13,CCOC(=O)c1c(NC(=O)CSc2nccc(=O)[nH]2)sc(C)c1C,inactive
14,CCc1nnc(NC(=O)c2cccc(S(=O)(=O)N(C)c3ccc(OC)cc3)c2)s1,inactive
15,O=C(O)c1ccc(N/N=C/c2ccc3ncccc3c2)cc1,inactive
16,CC(Sc1cccc[n+]1[O-])C(=O)Nc1cccc(S(=O)(=O)N2CCOCC2)c1 (stereo not drawn),inactive
17,O=C(NC1CCCC1)C(c1ccccn1)N(C(=O)c1csnn1)C1CCCC1 (stereo not drawn),inactive
18,O=C(N/N=C/c1ccccc1O)C1CCCC1,-4.79 (active)
19,CCSc1nsc(NC(=O)Nc2ccccc2OC)n1,inactive
20,Cc1ccc(C(C(=O)NC2CCCCC2)N(C(=O)c2csnn2)C2CC2)o1 (stereo not drawn),-7.09 (active)
21,O=[N+]([O-])c1ccc(N2CCN(S(=O)(=O)c3ccccc3)CC2)cc1N1CCc2ccccc2C1,inactive
22,COc1ccc(-c2nn(C)c(=O)c3ccccc23)cc1CNC(=O)C1CCCCC1,inactive
23,O=c1c(Cl)c(NCc2ccc(F)cc2Cl)cnn1C12CC3CC(CC(C3)C1)C2,inactive
24,Cc1ccc(NC(=O)Nc2cccnc2)cc1,inactive
25,O=C(Nc1ccc(Cl)cc1)Nc1ccc(Oc2cccnc2)nc1,-7.03 (active)
26,CC1(C)C(C=C(Cl)Cl)C1C(=O)NC(O)C(=O)c1ccccc1 (stereo not drawn),inactive

row,SMILES,B-score
1,Cc1c(C(=O)NCC(c2ccco2)N2CCCC2)oc2ccc(Cl)cc12 (stereo not drawn),inactive
2,CCOc1ccc(C(CC(=O)O)n2cnnn2)cc1OC (stereo not drawn),inactive
3,CCN(CC)c1ccc(NC(=O)c2ccc(=O)[nH]c2)cc1S(=O)(=O)Nc1ccc(OC)cc1,-4.78 (active)
4,COc1ccccc1C(=O)Nc1nc2nc(-c3ccccc3)cc(=O)n2[nH]1,inactive
5,Cc1c(Br)c([N+](=O)[O-])nn1CC(=O)Nc1sc2c(c1C(=O)OC(C)C)CCC(C)C2 (stereo not drawn),inactive
6,COc1cc(N)c(Cl)cc1C(=O)OCC(=O)c1ccc2c(c1)NC(=O)CO2,inactive
7,COc1cc(/C=C2/SC(=S)N(Cc3ccccc3)C2=O)cc(OC)c1O,-7.51 (active)
8,COCC(C)NC(=O)c1ccc(Cl)c(Cl)c1 (stereo not drawn),-8.76 (active)
9,CC1(C)Cc2c(C#N)c(SCc3nc4ccccc4[nH]3)nc(N3CCOCC3)c2CO1,inactive
10,COc1cccc(CNC(=O)C2CCN(S(=O)(=O)c3cccc4cccnc34)CC2)c1,-4.66 (active)
11,Cn1cnnc1SCC(=O)NNC(=O)COc1ccc(Br)cc1,inactive
12,CCOC(=O)c1ccc2[nH]c3c(c2c1)CCCC3NC=O (stereo not drawn),inactive
13,CCC(C)(C)NC(=O)CN(C(=O)CCC(=O)Nc1nccs1)c1ccc2c(c1)OCO2,inactive
14,O=C(NCCc1c[nH]c2ccccc12)c1cccc(Br)c1,inactive
15,Clc1ccc(-c2nnc(-c3ccccc3)nc2N2CCSCC2)cc1,inactive
16,O=C1c2cccc3cccc(c23)C(=O)N1c1cccc(O)c1,inactive
17,Nc1[nH][nH]c(=O)c1N=Nc1ccc2c(c1)OCO2,inactive
18,COC(=O)C1=C(C(=O)OC)C2(OC1c1ccc(Br)cc1)C(=O)c1ccccc1C2=O (stereo not drawn),inactive
19,Cc1cc(NC(=O)[C@H](C)NC(=O)c2ccco2)ccc1Br,inactive
20,Cn1nccc1C(=O)NC1CCCc2c1cnn2-c1ccccc1F (stereo not drawn),inactive
21,CC(NC(=O)c1ccccc1F)c1cccc2ccccc12 (stereo not drawn),inactive
22,COCCCN(C(=O)Cn1ncc2c(=O)oc3ccc(C)cc3c21)C(C)c1ccncc1 (stereo not drawn),-9.22 (active)
23,O=C(CSc1ncccn1)NCCc1ccccc1,inactive
24,CCOc1ccc(NS(=O)(=O)c2ccc(C(=O)NC3CCN(Cc4ccccc4)CC3)cc2)cc1,inactive
25,CCOc1ccc(CN2CCC(n3nccc3NC(=O)C3CC3)CC2)cc1CO,inactive
26,CCOc1cc(/C=C2/N=C(c3ccc(C(C)(C)C)cc3)OC2=O)cc(Cl)c1OS(C)(=O)=O,inactive

row,SMILES,B-score
1,COc1ccc(C(=O)N2CCC(C(=O)Nc3cccc(C)c3)CC2)cc1OC,inactive
2,CCCCC(O)(CCCC)C(=O)NN(C(=O)CCl)c1ccccc1,inactive
3,Cc1cnc(CN(C)C(=O)CC2C(=O)NCCN2Cc2cccc(F)c2F)[nH]1 (stereo not drawn),inactive
4,O=[N+]([O-])c1cc(S(=O)(=O)CCCN2CCOCC2)ccc1F,-6.04 (active)
5,COC(=O)COc1ccc(S(=O)(=O)Nc2ccc(NC(C)=O)cc2)cc1,inactive
6,CCOC(=O)C1C(c2ccc(Cl)cc2)NC(=S)NC1(O)C(F)(F)F (stereo not drawn),inactive
7,COc1cc(CCC(=O)OCC(=O)Nc2cccc(S(N)(=O)=O)c2)cc(OC)c1OC,inactive
8,O=C(CSc1nc2ccc([N+](=O)[O-])cc2[nH]1)c1ccc(Cl)cc1,inactive
9,CCOc1ccccc1NC(=O)COc1ccc(S(=O)(=O)N2CCCC2)cc1,inactive
10,CN1C(C(=O)NCC2CC2)CC2Cn3c(nc4ccccc43)C21 (stereo not drawn),inactive
11,Cc1nc(CNS(=O)(=O)c2ccc(Oc3ccccc3)cc2)cs1,inactive
12,CC(C)OCCCNc1ncnc2c1[nH]c1ccc(F)cc12,-12 (active)
13,Cc1cccc(-n2c(Cc3cc(=O)[nH]c(=O)[nH]3)nnc2SCC(=O)Nc2cccc(C(F)(F)F)c2)c1,inactive
14,CCCN1CC=C2C(C#N)=C(N)C(C#N)(C#N)C(c3cc(OC)ccc3OC)C2C1 (stereo not drawn),-7.07 (active)
15,Cn1sc(=O)c2cc(S(=O)(=O)NC3CC3)ccc21,inactive
16,Cc1cccc(NC(=O)COc2ccc(Br)cc2C)n1,inactive
17,CC1=NN(c2ccccc2)C(=O)C1C(=O)c1ccc([N+](=O)[O-])cc1 (stereo not drawn),-4.73 (active)
18,Cc1coc2c1c(C)cc1oc(=O)c(CC(=O)NCC(=O)N[C@H](C(=O)O)C(C)C)c(C)c12,inactive
19,COCc1nnc(NC(=O)c2ccc3c(c2)OCO3)s1,-5.8 (active)
20,COc1ccccc1OCc1nnc(SCC(N)=O)n1-c1ccccc1,inactive
21,Cc1ccc(OC(=O)CCC(=O)Nc2ccc(Br)cc2)cc1,inactive
22,CCn1c(SCC(=O)NC2CC2)nnc1-c1ccccc1OC,inactive
23,COC(=O)c1ccc(NC(=O)CSc2nc(N)c(NC(=O)c3ccc(Br)o3)c(=O)[nH]2)cc1,inactive
24,CSc1ccc(NC(=O)/C=C/C(=O)O)cc1,inactive
25,Brc1ccc2c(c1)[C@H]1OCC[C@H]1[C@@H](c1cccs1)N2,inactive
26,O=C(NCCN1CCOCC1)c1ccc(/C=C2\Sc3ccccc3N(Cc3ccc(F)cc3)C2=O)cc1,inactive

row,SMILES,B-score
1,CCOC(=O)N1CCN(C(=O)c2cn(C)c3ccc(S(=O)(=O)N(CC)CC)cc3c2=O)CC1,inactive
2,CCOc1ccc(C(=O)Nc2ccncc2)cc1,inactive
3,C(=N\n1cnnc1)/c1cccnc1,-4.63 (active)
4,C=CCOc1cccc(CNCc2cccnc2)c1,inactive
5,NS(=O)(=O)c1ccc(CCNC(=S)Nc2ccc(S(N)(=O)=O)cc2)cc1,inactive
6,N#CC1=C(N)Oc2c(ccc3cccnc23)C1c1ccncc1 (stereo not drawn),inactive
7,CSCC[C@H](NC(=O)N1CCn2c1nc1ccccc12)C(=O)NCc1ccc2c(c1)OCO2,inactive
8,COc1ccc(NS(=O)(=O)c2cc(NC(=O)CC(=O)c3ccc([N+](=O)[O-])cc3)ccc2C)cc1,inactive
9,COc1ccc(C(=S)Nc2ccccc2)cc1,inactive
10,CNC(=O)c1[nH]cnc1C(=O)N[C@@H](CC(C)C)C(=O)OC(C)(C)C,inactive
11,CCOc1ccc(NC(=O)CSc2nc3c(c(=O)n2-c2ccccc2OC)SCC3)cc1,inactive
12,O=C(c1ccccc1)N1CCN(c2ccc([N+](=O)[O-])c(NCc3ccco3)c2)CC1,inactive
13,CC1CC(C)CN(C(=O)CCNC(=O)Cn2cnc3ccccc3c2=O)C1 (stereo not drawn),inactive
14,CSc1nnc(NC(=O)c2nc(S(=O)(=O)Cc3ccc(C)cc3)ncc2Cl)s1,inactive
15,COc1cc(CCC(=O)Nc2ccncc2Cl)cc(OC)c1OC,-6.22 (active)
16,CCOC(=O)c1c(C)[nH]c(=S)c(C#N)c1-c1ccccc1,-6.66 (active)
17,CCOC(=O)CSc1ncc(-c2cccc(Cl)c2)cn1,inactive
18,COc1ccc(C)cc1NC(=O)CN(C)S(=O)(=O)c1ccc2c(c1)n(C)c(=O)c(=O)n2C,inactive
19,CCn1cc(C(=O)NCCCN2CCCCCC2)c(=O)c2cc(S(=O)(=O)N3CCc4ccccc4C3)ccc21,inactive
20,COc1ccc(C(=O)CSc2n[nH]c(N)n2)cc1,-4.92 (active)
21,Cc1cc(OCCCCOc2ccc(C#N)cc2)ccc1[N+](=O)[O-],inactive
22,COc1cc2c(cc1OC)C(C(C)C)=NC(C)(C)C2,inactive
23,CCCn1nc2cc(C(=O)NCc3ccccc3)ccc2c1OCC,inactive
24,Cc1nc(N2CCN(c3ccccn3)CC2)c2c(C)c(C(=O)Nc3ccc(F)c(Cl)c3)sc2n1,-5.65 (active)
25,O=C(NNC1=NCCC1)c1cccc(S(=O)(=O)N2CCCCC2)c1,inactive

# Reference: PubChem BioAssay AID588676 (Johns Hopkins Ion Channel Center, 2011)
